# Hit rate of the full screen: of about 360,000 compounds, about 3,900 (1.1%) were called active. The entries come from a sample that favours actives as a whole. Unmarked numbers belong to inactive results.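 Rule for the calls: active = mean replicate inhibition score of at least 50 and every replicate individually at or above 50; inconclusive = only one of the two criteria met; inactive = mean below 50 and not all replicates reaching 50.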
# Assay: inhibitors of HIV-1 Env-driven cell-cell fusion, primary screen, HeLa-JRFL effector, CEM21 target cells, luciferase (AID 651610);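 note: 0% = plate neutral controls and 100% = maraviroc near 300 nM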
# Conditions: hits give high values; at 16.7 µM unless noted
row,SMILES,inhibition
1,CN(C(=O)c1cccc([N+](=O)[O-])c1)c1ccccc1C(=O)NCc1ccccc1,29.4% [at 12.3 µM]
2,C[C@@H]1CN([C@@H](C)CO)C(=O)c2cc(NC(=O)Cc3ccccc3)ccc2O[C@@H]1CN(C)S(=O)(=O)c1ccccc1,-22.1%
3,O=C(Cc1ccncc1)NCC[C@H]1CC[C@H](NC(=O)C2CC2)[C@H](CO)O1,4.94%
4,Cc1ccc(S(=O)(=O)Nc2ccc3c(c2)C(=O)N([C@H](C)CO)C[C@@H](C)[C@H](CN(C)S(=O)(=O)c2cccs2)OCCCC[C@@H](C)O3)cc1,-10.4%
5,COc1cccc(S(=O)(=O)N(C)C[C@@H]2Oc3cc(C#CCN(C)C)ccc3S(=O)(=O)N([C@@H](C)CO)C[C@@H]2C)c1,-11.4%
6,C[C@@H]1CCCCO[C@@H](CN(C)C(=O)Nc2ccccc2)[C@@H](C)CN([C@@H](C)CO)C(=O)c2cc(N(C)C)ccc2O1,-2.93%
7,COc1ccc(CNC(=O)C[C@H]2CC[C@H](NC(=O)Nc3ccc4c(c3)OCO4)[C@H](CO)O2)cc1,15.7%
8,COc1ccccc1-c1cn(CC[C@H]2CC[C@H](NC(=O)Cc3ccccn3)[C@H](CO)O2)nn1,1.37%
9,C[C@@H]1CN([C@H](C)CO)C(=O)c2cccc(NC(=O)Nc3cccc4ccccc34)c2O[C@@H]1CN(C)Cc1ccccc1,-16.3%
10,COc1cccc(NC(=O)N[C@@H]2CC[C@H](CC(=O)Nc3ccccc3)O[C@@H]2CO)c1,-24.4%
11,C[C@H](CO)N1C[C@H](C)[C@@H](CN(C)Cc2ccc(Oc3ccccc3)cc2)Oc2ccc(NS(=O)(=O)c3ccc(F)cc3)cc2CC1=O,6.63%
12,C[C@@H]1CN([C@@H](C)CO)C(=O)Cc2cc(NC(=O)Nc3ccccc3)ccc2O[C@@H]1CN(C)S(=O)(=O)c1ccc(F)cc1,56.4% (active)
13,CCOC(=O)c1c(NC(=O)C2(C)Cc3ccccc3C(=O)O2)sc2c1CCCC2 (configuration not stated),14.6% [at 12.3 µM]
14,C[C@H](CO)N1C[C@H](C)[C@@H](CN(C)C(=O)Nc2ccc(F)cc2)OCCCC[C@H](C)Oc2ccc(NC(=O)c3ccncc3)cc2C1=O,-27.7%
15,COc1cc(/C=C(/NC(=O)c2ccc(Cl)cc2Cl)C(=O)O)cc(OC)c1OC,4.88% [at 12.3 µM]
16,C[C@H]1CN([C@@H](C)CO)C(=O)Cc2cc(NC(=O)NC3CCCCC3)ccc2O[C@H]1CN(C)S(=O)(=O)c1cccs1,56.2% (active)
17,C[C@H](CO)N1C[C@H](C)[C@H](CN(C)C(=O)Nc2ccc(C(F)(F)F)cc2)Oc2ccc(NS(=O)(=O)c3cn(C)cn3)cc2CC1=O,10.7%
18,O=C(CCN1CCCCC1)N[C@@H]1C=C[C@@H](CC(=O)N2CCC(Cc3ccccc3)CC2)O[C@H]1CO,3.09%
19,C[C@H]1CN([C@@H](C)CO)C(=O)Cc2cc(NC(=O)Nc3ccc(F)cc3)ccc2O[C@H]1CN(C)S(=O)(=O)c1ccccc1,54%
20,COc1ccc2c3c([nH]c2c1)[C@H](CO)N(C(=O)Nc1cccc(F)c1)CC31CCN(S(=O)(=O)c2ccccc2)CC1,92.2% (active)
21,O=C(Cc1ccccn1)NCC[C@H]1CC[C@@H](NS(=O)(=O)c2ccc(F)cc2)[C@H](CO)O1,-7.4%

row,SMILES,inhibition
1,CO[C@H]1CN(C)C(=O)c2ccc(NS(=O)(=O)c3ccccc3)cc2OC[C@@H](C)N(Cc2nccs2)C[C@@H]1C,-11.1%
2,C[C@@H]1CN([C@H](C)CO)C(=O)c2cc(-c3ccccc3F)cnc2O[C@H]1CN(C)C(=O)NC1CCCCC1,-1.88%
3,Cc1noc(C)c1NC(=O)N(C)C[C@@H]1OCCCC[C@H](C)Oc2ccc(NC(=O)c3ccccc3)cc2C(=O)N([C@@H](C)CO)C[C@@H]1C,18.4%
4,C[C@@H]1CCCCO[C@@H](CN(C)Cc2ccncc2)[C@H](C)CN([C@H](C)CO)C(=O)c2cc(NC(=O)CCC(F)(F)F)ccc2O1,-12.7%
5,C[C@H](CO)N1C[C@H](C)[C@H](CN(C)S(=O)(=O)c2cccs2)Oc2ccc(NS(=O)(=O)c3ccccc3)cc2C1=O,37%
6,Cc1noc(C)c1S(=O)(=O)N(C)C[C@@H]1OCCCC[C@@H](C)Oc2ccc(NC(=O)c3ccccc3)cc2C(=O)N([C@H](C)CO)C[C@H]1C,-129%
7,N#C[C@H]1[C@H](c2ccc(-c3ccccc3)cc2)[C@@H](CO)N1C(=O)Cc1ccccc1,-31.2%
8,COc1ccc(NC(=O)Nc2ccc3c(c2)C(=O)N([C@H](C)CO)C[C@H](C)[C@H](CN(C)Cc2ccncc2)OCCCC[C@H](C)O3)cc1,58.1% (active)
9,CO[C@@H]1CN(C)C(=O)c2cc(NS(=O)(=O)c3cccc(Cl)c3)ccc2OC[C@@H](C)NC[C@@H]1C,0.008%
10,CC1(Cc2cccc(C#N)c2)C(=O)Nc2ccc(-c3cccc(C(F)(F)F)c3)cc21 (configuration not stated),76.4% [at 12.3 µM] (active)
11,C[C@@H]1CCCCO[C@H](CN(C)C)[C@H](C)CN([C@@H](C)CO)C(=O)c2cc(NS(=O)(=O)c3cn(C)cn3)ccc2O1,57.7% (active)
12,C[C@@H]1CN([C@@H](C)CO)C(=O)Cc2cc(NS(=O)(=O)c3ccc(Cl)cc3)ccc2O[C@H]1CN(C)CC1CCCCC1,32.1%
13,C[C@@H]1CN([C@@H](C)CO)C(=O)c2cc(C#CC3CCCCC3)cnc2O[C@H]1CN(C)C(=O)Cc1ccccn1,-1.78%
14,C[C@H]1CN([C@@H](C)CO)C(=O)Cc2cc(NS(=O)(=O)c3ccc(F)cc3)ccc2O[C@H]1CN(C)Cc1ccc(C(F)(F)F)cc1,-1.59%
15,CCCNC(=O)N1[C@@H](C#N)[C@H](c2ccc(-c3ccc(C(=O)N(C)C)cc3)cc2)[C@@H]1CO,26%
16,CN1[C@@H]2c3ccc(-c4ccc(F)cc4)c(=O)n3C[C@H]1[C@H](CO)[C@H]2C(=O)NC1CCC1,0.501%
17,O=C(NCc1ccccn1)[C@@H]1[C@@H](CO)[C@@H]2Cn3c(ccc(/C=C/c4ccccc4)c3=O)[C@H]1N2CC1CC1,-8.79%
18,C[C@@H]1CN([C@H](C)CO)C(=O)c2cc(NS(=O)(=O)c3ccccc3)ccc2O[C@H]1CN(C)C(=O)Nc1ccc2c(c1)OCO2,-19.2%
19,COc1ccc2c3c([nH]c2c1)[C@@H](CO)N(C(=O)Nc1cccc(F)c1)CC31CCN(S(=O)(=O)c2ccccc2)CC1,80.9% (active)
20,COc1ccc(CN(C)C[C@H]2Oc3c(NC(=O)Nc4ccccc4)cccc3C(=O)N([C@@H](C)CO)C[C@@H]2C)cc1,6.99%
21,O=C(CC1C(=O)NCCN1Cc1ccc(-c2ccccc2)cc1)NCc1ccncc1 (configuration not stated),-0.899% [at 12.3 µM]

row,SMILES,inhibition
1,C[C@@H]1CCCCO[C@@H](CN(C)Cc2ccc(C(F)(F)F)cc2)[C@@H](C)CN([C@H](C)CO)C(=O)c2cc(NC(=O)Nc3ccccc3)ccc2O1,9.84%
2,O=C(C[C@@H]1C[C@H]2c3cc(NS(=O)(=O)c4ccc(F)cc4)ccc3O[C@H]2[C@@H](CO)O1)NCc1ccccc1F,56.4% (active)
3,O=C(Nc1ccc(-c2ccccc2)cc1)[C@H]1[C@H](CO)[C@H]2Cn3c(cccc3=O)[C@H]2N1CC1CC1,-13.3%
4,C[C@@H]1CN([C@H](C)CO)C(=O)c2cc(NC(=O)Nc3ccccc3)ccc2O[C@@H](C)CCCCO[C@H]1CN(C)Cc1ccc(C(F)(F)F)cc1,5.92%
5,COc1cncc(-c2cnc3sc(NCCc4ccccn4)nn23)c1,61.5% [at 12.3 µM] (active)
6,Cc1noc(C)c1NC(=O)N(C)C[C@@H]1OCCCC[C@@H](C)Oc2ccc(NC(=O)C3CCCCC3)cc2C(=O)N([C@H](C)CO)C[C@@H]1C,-14%
7,C[C@H](O)C#Cc1cnc2c(c1)C(=O)N([C@H](C)CO)C[C@@H](C)[C@H](CN(C)CC1CCCCC1)O2,-6.75%
8,Cc1noc(C)c1NC(=O)N(C)C[C@@H]1Oc2ccc(NS(=O)(=O)c3ccc(F)cc3)cc2CC(=O)N([C@@H](C)CO)C[C@H]1C,-12%
9,CC(C)NC(=O)Nc1ccc2c(c1)CC(=O)N([C@@H](C)CO)C[C@@H](C)[C@@H](CN(C)S(=O)(=O)c1ccccc1)O2,4.16%
10,C[C@@H]1CCCCO[C@H](CN(C)S(=O)(=O)c2cccs2)[C@H](C)CN([C@H](C)CO)C(=O)c2cc(NC(=O)c3ccccc3)ccc2O1,21.5%
11,C[C@H]1CN([C@@H](C)CO)C(=O)c2cccc(NC(=O)Nc3ccc(C(F)(F)F)cc3)c2O[C@H]1CN(C)S(=O)(=O)c1ccccc1,69.3% (active)
12,COc1cccc(S(=O)(=O)Nc2ccc3c(c2)C(=O)N(C)C[C@@H](OC)[C@@H](C)CN[C@@H](C)CO3)c1,3.22%
13,C[C@@H]1CN([C@@H](C)CO)C(=O)c2cccc(NC(=O)c3ccc(-c4nccs4)cc3)c2O[C@H]1CN(C)Cc1ccc(Cl)c(Cl)c1,38.1%
14,C[C@H](CO)N1C[C@H](C)[C@@H](CN(C)S(=O)(=O)c2cccc(F)c2)OCc2ccccc2-c2c(n(C)c3ccccc23)C1=O,56% (active)
15,COc1ccc(CN(C)C[C@H]2Oc3c(NS(=O)(=O)c4ccccc4)cccc3C(=O)N([C@@H](C)CO)C[C@H]2C)cc1,12%
16,C[C@@H]1Cn2cnc(C(=O)Nc3ccc(CNC(=O)OC(C)(C)C)cc3)c2C(=O)N1,58.6% [at 12.3 µM] (active)
17,COc1ccc(NC(=O)N(C)C[C@@H]2Oc3ccc(NC(=O)Cc4cn(C)c5ccccc45)cc3CC(=O)N([C@@H](C)CO)C[C@H]2C)cc1,-18.3%
18,C[C@H]1CCCCO[C@@H](CN(C)C(=O)c2ccccc2)[C@@H](C)CN([C@@H](C)CO)C(=O)c2cc(NS(=O)(=O)c3ccccc3)ccc2O1,-27.7%
19,C[C@H](CO)N1C[C@H](C)[C@@H](CN(C)C(=O)C2CC2)Oc2cc(-c3cccc(C#N)c3)ccc2S1(=O)=O,6.81%
20,Cc1ccc(S(=O)(=O)NCC[C@H]2CC[C@@H](NC(=O)C3CCOCC3)[C@@H](CO)O2)cc1,5.57%

# Reference: PubChem BioAssay AID651610 (Broad Institute, 2012)
